BAZ2B inh = blocks human BAZ2B; Potency, µM (highest dose often 114 µM), actives largely listed as inhibitors; Q9UIF8; actives 4.4% (n = 360,000); AlphaScreen BAZ2B-H3K14Ac peptide displacement; further: nearly all actives have a fitted effect of over 60% in size
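AlphaScreen displacement of biotin-H3(5-23)K14Ac peptide (50 nM final) from BAZ2B (50 nM final) in PBS pH 7.4, 0.01% Tween-20; complex preformed 30 min RT, then compounds (top 110 uM) 30 min RT, beads 20 min dark.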
L3MBTL1 inh = L3MBTL1 (human) inhibition | actives 0.66% (n = 230,000) | Potency, µM (highest dose often 57.1 µM), most hits filed as inhibitors | AlphaScreen L3MBTL1–H3K9me1 peptide binding; further: nearly all actives have a fitted effect of over 60% in size
Target sequence (Q9Y468 whole entry, looked up): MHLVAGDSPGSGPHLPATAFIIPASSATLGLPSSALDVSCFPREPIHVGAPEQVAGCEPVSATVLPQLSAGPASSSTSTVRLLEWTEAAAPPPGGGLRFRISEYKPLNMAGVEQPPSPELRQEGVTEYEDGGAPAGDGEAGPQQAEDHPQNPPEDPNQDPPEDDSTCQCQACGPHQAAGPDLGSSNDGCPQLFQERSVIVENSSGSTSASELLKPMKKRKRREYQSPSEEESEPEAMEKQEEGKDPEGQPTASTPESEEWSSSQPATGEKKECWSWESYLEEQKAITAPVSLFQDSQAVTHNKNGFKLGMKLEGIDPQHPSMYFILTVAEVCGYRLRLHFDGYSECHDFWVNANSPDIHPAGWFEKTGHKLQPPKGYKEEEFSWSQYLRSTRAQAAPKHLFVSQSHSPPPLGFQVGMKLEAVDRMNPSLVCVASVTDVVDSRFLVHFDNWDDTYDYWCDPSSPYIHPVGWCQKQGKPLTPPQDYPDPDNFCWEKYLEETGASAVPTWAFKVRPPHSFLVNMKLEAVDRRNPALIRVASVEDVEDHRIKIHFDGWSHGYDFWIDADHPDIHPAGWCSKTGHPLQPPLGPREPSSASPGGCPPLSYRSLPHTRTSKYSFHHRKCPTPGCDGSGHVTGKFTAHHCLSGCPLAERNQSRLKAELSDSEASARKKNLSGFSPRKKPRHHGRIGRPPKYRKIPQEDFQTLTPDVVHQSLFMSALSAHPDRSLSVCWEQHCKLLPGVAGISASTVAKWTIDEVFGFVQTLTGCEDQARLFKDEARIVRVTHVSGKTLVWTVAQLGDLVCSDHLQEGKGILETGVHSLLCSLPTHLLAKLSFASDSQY
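L3MBTL1 50 nM + b-AHA-H3(1-15)K9me1 75 nM, 30 min RT; compound added, 30 min RT; streptavidin donor/Ni-chelate acceptor beads 10 ug/mL each final, 30 min RT dark; AlphaScreen read.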
HP1b chromo inh = blocks HP1-beta chromodomain binding to methylated histone tails. Potency, µM (top dose mostly 114 µM), actives largely listed as inhibitors. AlphaScreen HP1-beta / biotin-H3K9me3 peptide binding. P83916. actives 0.56% (n = 390,000); further: nearly all actives have a fitted effect of over 70% in size
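HP1-beta protein (50 nM final) preincubated 30 min at room temperature with biotinylated H3(1-18)K9me3 peptide (50 nM) in PBS pH 7.4, 0.01% Tween-20, then compound added for 30 min. AlphaScreen streptavidin donor/nickel chelate acceptor beads (10 ug/mL final), 30 min dark, luminescence read.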
G9a inh = G9a (human) methyltransferase inhibition; Q96KQ7; G9a H3K9 monomethylation, AlphaScreen, 2 h; Potency, µM (titrated, usually from 102 µM), hits mostly inhibitors; actives 8.8% (n = 350,000); AID 504332; further: nearly all actives have a fitted effect of over 75% in size
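Step 1: enzyme (final 20 nM) with compound, 15 min RT. Step 2: substrate peptide 500 nM and SAM 20 uM, 2 h RT. Step 3: anti-H3K9me1 antibody and AlphaScreen beads, 10 min, then plate read.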
JMJD2A Tudor = inhibitors of human JMJD2A Tudor domain | actives 4.4% (n = 390,000) | AlphaScreen JMJD2A-Tudor / H3K4me3 peptide binding | AID 504339 | Potency, µM (series often up to 114 µM), usual class: inhibitors | O75164; further: nearly all actives have a fitted effect of over 50% in size
Of the large screens only hits and unclear results are named; the others gave an inactive call. Hits are enriched below; roughly 11% of the tested compounds scored in any of these assays. The call rests on the fitted dose curve; in most records, active means well fitted inhibition curve with a large enough effect; inconclusive means small, poorly fitted or top-dose-only effect; inactive means no such curve, though single readings can be large or run the other way.

Cn1c(/N=C/c2ccccc2[N+](=O)[O-])nc2ccccc21	G9a inh 79µM
Nc1nc(C(=O)N2CCOCC2)nn1S(=O)(=O)c1ccc(Cl)cc1	G9a inh inconclusive, JMJD2A Tudor 14µM
O=C(NCCN1CCN(C(=O)c2ccc([N+](=O)[O-])cc2)CC1)C(=O)Nc1ccc(F)cc1	none (no result: L3MBTL1 inh)
COc1ccc(C(=O)N2CCN(Cc3cn[nH]c3-c3ccc(OC)cc3F)CC2)cc1	none
COC(C(=O)NNC(=O)CCc1ccccc1)c1ccccc1 (stereo not drawn)	none
COc1ccc(OC)c(NC(=O)C2Cc3ccccc3CN2S(=O)(=O)c2ccc(F)cc2)c1 (stereo not drawn)	none (no result: L3MBTL1 inh)
O=C(O)c1cccnc1SC1CC(=O)N(c2cccc(C(F)(F)F)c2)C1=O (stereo not drawn)	G9a inh 35µM
CC(C)NS(=O)(=O)c1ccc2nc(NC(=O)c3cncc(Br)c3)sc2c1	G9a inh inconclusive (no result: L3MBTL1 inh)
COc1ccc(-c2nc3nc(C)cc(N4CCN(c5cccc(C(F)(F)F)c5)CC4)n3n2)cc1	none (no result: L3MBTL1 inh)
O=C(CSc1nc2ncccc2[nH]1)c1cccc([N+](=O)[O-])c1	G9a inh 39.8µM
COc1ccc(CN(C)C(=O)COC(=O)c2c(-c3ccccc3Cl)noc2C)cc1	none
Cc1ccccc1CSc1nc2c([nH]c3ccccc32)c(=O)n1-c1ccccc1	BAZ2B inh inconclusive (no result: L3MBTL1 inh)
CCn1c(CNC(=O)c2ccc(OC)cc2)nnc1SCC(=O)Nc1ccccc1	none (no result: L3MBTL1 inh)
O=C(O)CCN1C(=O)C2C3CC(C2C1=O)C1C(c2ccccc2)c2sc(=O)n(-c4ccccc4)c2SC31 (stereo not drawn)	BAZ2B inh inconclusive, G9a inh 45µM (no result: L3MBTL1 inh)
O=C(CSc1nc2ccccc2c2nc(-c3ccccc3)nn12)Nc1ccc(F)cc1	none (no result: L3MBTL1 inh)
O=C(NCCCCCCCN1CCCCCCC1)C(C1CCCCC1)C1CCCCC1	none (no result: BAZ2B inh, L3MBTL1 inh, G9a inh)
Cc1ccn2c(=O)cc(COc3cccc(NC(=O)Nc4cccc(Cl)c4C)c3)nc2c1	none (no result: L3MBTL1 inh)
CSc1ccc(CCNC(=O)Cn2ncn3c(cc4ccccc43)c2=O)cc1	none (no result: L3MBTL1 inh)
Cc1cc(C)nc(NS(=O)(=O)c2ccc(NC(=O)c3nc(SC(C)C)ncc3Cl)cc2)n1	none (no result: L3MBTL1 inh)
Cc1ccc(C2=C(O)C(=O)C(c3ccc(C)cc3)=C(O)C2=O)cc1	JMJD2A Tudor 25.1µM (no result: BAZ2B inh, L3MBTL1 inh, G9a inh)
COc1ccc(N2CCn3c2nc2c3c(=O)n(CCc3ccccc3)c(=O)n2C)c(OC)c1	G9a inh inconclusive (no result: HP1b chromo inh, JMJD2A Tudor)
CCOc1ccc2nc3c(cc2c1)CN(CCCO)C(=NCCOC)S3	G9a inh 31.6µM
CCc1ccc(Nc2n[n+](-c3ccccc3)c(-c3ccc(OCc4ccccc4)cc3)s2)cc1	BAZ2B inh 50µM, G9a inh inconclusive
COc1ccc(Cn2cc3c(-c4ccc(F)cc4)nnc-3c3cc(OC)c(OC)cc32)cc1	none
COc1ccc(N2CCN(C(=O)c3c(Cl)cnn3C)CC2)cc1	none (no result: L3MBTL1 inh)
O=C(O)c1ccc(NS(=O)(=O)c2ccc3c(c2)C2C=CCC2C(c2ccccc2F)N3)cc1 (stereo not drawn)	BAZ2B inh 50µM, L3MBTL1 inh 7.9µM, G9a inh 10µM, JMJD2A Tudor inconclusive
CC(C)(C)C1CCc2c(sc(NC(=O)Cn3nnc(-c4cccc(C(F)(F)F)c4)n3)c2C#N)C1 (stereo not drawn)	none (no result: L3MBTL1 inh)
CSc1nc2c(c(=O)[nH]c(=O)n2C)n1CCCc1ccccc1	G9a inh 71µM (no result: L3MBTL1 inh)
O=C(c1cccc(C(=O)N2CCN(c3ncccn3)CC2)c1)N1CCN(c2ncccn2)CC1	none
Cn1cccc1-c1nc2ccccc2[nH]1	BAZ2B inh inconclusive, HP1b chromo inh inconclusive, G9a inh 45µM
S=C(NCC1CCCO1)Nc1ccc(Nc2ccccc2)cc1 (stereo not drawn)	BAZ2B inh inconclusive, HP1b chromo inh inconclusive, G9a inh inconclusive, JMJD2A Tudor inconclusive
CC(=O)N/C(=C\c1ccccc1)C(=O)Nc1ccccc1C	G9a inh inconclusive
CC(NC(=O)c1cccs1)c1n[nH]c(=S)n1C (stereo not drawn)	G9a inh inconclusive, JMJD2A Tudor 8.9µM
O=C(Nc1nnc(C2CC2)o1)c1ccc(S(=O)(=O)N2CCCCC2)cc1	BAZ2B inh 56µM, JMJD2A Tudor inconclusive (no result: L3MBTL1 inh)
O=C(NCc1cccnc1)C1CC(c2ccccc2O)=NO1 (stereo not drawn)	BAZ2B inh inconclusive, G9a inh 25µM, JMJD2A Tudor 50µM
O=C(Cc1ccc(F)cc1)NCCS(=O)(=O)N1CCN(c2cccc(Cl)c2)CC1	none
CCOCCn1c(N2CCN(c3ccccc3)CC2)nc2c1c(=O)n(C)c(=O)n2C	none
Cc1c(C(=O)NCC(c2ccco2)N(C)C)oc2c(Cl)cccc12 (stereo not drawn)	BAZ2B inh 50.1µM, HP1b chromo inh inconclusive, G9a inh 50.1µM, JMJD2A Tudor inconclusive
COc1cc(/C=C2/C(=O)NN(c3cccc(C)c3)C2=O)cc([N+](=O)[O-])c1O	BAZ2B inh 40µM, L3MBTL1 inh inconclusive, HP1b chromo inh inconclusive, G9a inh 35µM, JMJD2A Tudor 56µM
Oc1ccc(/C=N/NC(=S)Nc2cccnc2)cc1O	BAZ2B inh inconclusive, L3MBTL1 inh 11µM, HP1b chromo inh inconclusive, G9a inh inconclusive
O=C(Cc1csc2ccccc12)NCc1cccc(Br)c1	none (no result: L3MBTL1 inh)
CCn1c(SCC(=O)NNC(=S)Nc2ccccc2)nnc1-c1ccc(Cl)cc1	G9a inh 20µM
CC(=O)c1cccc(NC(=O)CN2C(=O)c3cccnc3Sc3ccccc32)c1	none (no result: L3MBTL1 inh)
O=C(CSc1nc2ccc(NC(=O)C3CCCCC3)cc2s1)NCC1CCCO1 (stereo not drawn)	G9a inh 45µM
O=C(/C=C/c1ccc(-c2ccccc2[N+](=O)[O-])o1)c1ccc(Br)cc1	BAZ2B inh 28.2µM, G9a inh 25.1µM, JMJD2A Tudor inconclusive
COc1ccc(N2CCN(C(=O)COC(=O)COc3cc(C)cc(C)c3)CC2)cc1	BAZ2B inh inconclusive, G9a inh 32µM
O=C(CNc1cccc(S(=O)(=O)N2CCOCC2)c1)N1CCc2ccccc21	G9a inh 40µM
O=C(NN1C(=O)c2ccccc2C1=O)C1C2CCCCC21 (stereo not drawn)	G9a inh 2.8µM
O=C1S/C(=C\C=C\c2ccco2)C(=O)N1c1ccccc1	BAZ2B inh 39.8µM, L3MBTL1 inh inconclusive, HP1b chromo inh inconclusive, G9a inh 39.8µM, JMJD2A Tudor 10µM
Cc1cc(C)nc(Nc2ccc(N3CCCC3)cc2)n1	BAZ2B inh 28µM, HP1b chromo inh inconclusive, G9a inh inconclusive, JMJD2A Tudor 35µM (no result: L3MBTL1 inh)
Cc1ccc(C)c(-n2cc(CN3CCNC(=O)CC3)c(-c3ccccc3)n2)c1	G9a inh inconclusive
Cc1cccc(C(=O)NC(=S)Nc2ccccc2C(F)(F)F)c1	JMJD2A Tudor inconclusive
COc1cc(/C=C2\N=C(C)OC2=O)cc(Cl)c1OC(C)=O	G9a inh 40µM (no result: L3MBTL1 inh)
CN(C)c1ccc(N=Nc2ccc3ncccc3c2)cc1	HP1b chromo inh inconclusive, JMJD2A Tudor 3.2µM (no result: BAZ2B inh, L3MBTL1 inh, G9a inh)
CCCCNC(=S)N/N=C/c1ccc(C#N)cc1	HP1b chromo inh inconclusive, JMJD2A Tudor 89µM
